{"source": "PubChem BioAssay AID463173", "about": "(ICCB-Longwood Screening Facility, Harvard Medical School, 2010)", "note": "Among all 52,000 compounds or so, about 4,300 (8.3%) were called active. Cut-off read from the data, not from the text of the source: active = survival mostly below about 52% (no sharp cut-off); inactive = mostly above about 56%. The entries come from a sample that favours actives as a whole.", "data": [{"test_system": "DeltatarO mutant", "experiment": "growth inhibition of S. aureus wild type versus tarO mutant, primary screen, teichoic acid synthesis inhibitors, RN4220, OD600 (AID 463173)", "conditions": "OD600, 18 h, stronger effect = lower value, screened at 18.75 µg/mL (by protocol)", "values": [{"smiles": "CCCC(=O)C1=C(c2ccc(C)cc2)N(C(=O)CCC)n2cnnc2S1", "survival": "130% (inactive)"}, {"smiles": "O=C(NC1CCCC1)C(c1ccccc1)N(Cc1ccc2c(c1)OCO2)C(=O)c1ccco1", "note": "(stereo unspecified)", "survival": "73% (inactive)"}, {"smiles": "Cc1ccc(CNC(=O)c2nc(SCc3ccc(C)cc3)ncc2Cl)cc1", "survival": "99% (inactive)"}, {"smiles": "CCC(C)(C)N1CC(=O)N(Cc2ccccc2)C(c2ccc(OC)cc2)C1=O", "note": "(stereo unspecified)", "survival": "78% (inactive)"}, {"smiles": "CC(C)c1ncc(C(O)c2cccc3ccccc23)n1C", "note": "(stereo unspecified)", "survival": "56% (active)"}, {"smiles": "CCOC(=O)c1c(NC(=O)c2nc(S(C)(=O)=O)ncc2Cl)sc(C(C)=O)c1C", "survival": "6% (active)"}, {"smiles": "Cc1cc2nc(-c3ccc(OCc4ccccc4Cl)cc3)cc(C(F)(F)F)n2n1", "survival": "25% (active)"}, {"smiles": "CCOC(=O)c1ccccc1NC(=O)CSc1ccc(-c2sc(-c3ccccc3)nc2C)nn1", "survival": "34% (inactive)"}, {"smiles": "O=C(NCCc1ccc(Cl)cc1)c1cc(-c2ccc(Cl)cc2)n[nH]1", "survival": "68% (inactive)"}, {"smiles": "Cc1cc(C)c(NC(=O)C2CCN(c3nn4c(=O)cc(C)nc4s3)CC2)c(C)c1", "survival": "103% (inactive)"}, {"smiles": "CC(C)(C)OC(=O)N1CCC(c2c(C(=O)NCc3ccco3)cnn2-c2ccc(F)cc2F)CC1", "survival": "83% (inactive)"}, {"smiles": "Cc1cccc(OCC(=O)Nc2nonc2-c2ccc(Br)cc2)c1C", "survival": "68% (inactive)"}, {"smiles": "COc1cc2ccccc2cc1C(=O)Nc1ccc2oc(-c3ccc(Cl)cc3)nc2c1", "survival": "59% (inactive)"}, {"smiles": "Cc1cccc2c1N(Cc1ccccc1OCCC(C)C)C(=O)C2=O", "survival": "2% (active)"}, {"smiles": "COc1ccc(OCC(=O)Nc2ccc(-c3nc4cc(C)cc(C)c4o3)cc2)cc1", "survival": "75% (inactive)"}, {"smiles": "COC(=O)c1sccc1S(=O)(=O)N(CC(=O)Nc1cc(C)cc(C)c1)c1ccc(Cl)cc1", "survival": "88% (inactive)"}, {"smiles": "CC(C)Cn1c(C2CC(=O)N(c3ccccc3Cl)C2)nc2ccccc21", "note": "(stereo unspecified)", "survival": "101% (inactive)"}, {"smiles": "Cn1c(COc2ccccc2C(C)(C)C)nc2ccccc21", "survival": "5% (active)"}, {"smiles": "CCOC(=O)c1cnc2c(Cl)c(Cl)ccc2c1NCCN1CCOCC1", "survival": "42% (active)"}, {"smiles": "CS(=O)(=O)NCc1ccc2c(c1)OCO2", "survival": "92% (inactive)"}, {"smiles": "COc1ccc(NCc2cc3cc4c(cc3n(CC(=O)Nc3ccc(C)cc3)c2=O)OCO4)cc1", "survival": "67% (inactive)"}, {"smiles": "CCn1c(=O)c(C(=O)Nc2cc(OC)c(OC)c(OC)c2)nc2ccccc21", "survival": "89% (inactive)"}, {"smiles": "Cc1ccc2nc(NC(=O)c3ccc(S(=O)(=O)N4CCC(C)CC4)cc3)sc2c1", "survival": "93% (inactive)"}, {"smiles": "COc1ccc2c(Sc3ccccc3)c(C(=O)NCCc3ccc(Cl)cc3)[nH]c2c1", "survival": "98% (inactive)"}, {"smiles": "COc1cccc(-n2cc(C(=O)OCc3ccc(Cl)cc3)c3ccccc3c2=O)c1", "survival": "85% (inactive)"}, {"smiles": "Cc1ccccc1CNC(=O)CCC(=O)N1CC2CCCN2c2ccccc21", "note": "(stereo unspecified)", "survival": "55% (inactive)"}, {"smiles": "O=C(Cn1cc(SCc2ccccc2F)c2ccccc21)N1CCCCC1", "survival": "82% (inactive)"}, {"smiles": "COc1ccc2c(CNCc3ccc(C)o3)c(C(=O)O)n(Cc3ccccc3C)c2c1", "survival": "96% (inactive)"}, {"smiles": "Cc1cc(NC(=O)c2ccc(F)cc2)ccc1-c1cc2ccccc2oc1=O", "survival": "75% (inactive)"}, {"smiles": "CSc1cccc(Nc2cc(C(=O)NCCCN(Cc3ccccc3)C(C)C)c3ccccc3n2)c1", "survival": "88% (inactive)"}, {"smiles": "CC1CCN(S(=O)(=O)c2csc(C(N)=O)c2)CC1", "survival": "85% (inactive)"}, {"smiles": "Cc1csc2nc(COC(=O)c3cccc(NC(=O)c4cccc(Cl)c4)c3)cc(=O)n12", "survival": "17% (active)"}, {"smiles": "CC1CN(C(=O)C(C)Sc2nc(-c3ccccc3)cc(C(F)(F)F)n2)CC(C)O1", "note": "(stereo unspecified)", "survival": "78% (inactive)"}, {"smiles": "CC1CCN(S(=O)(=O)c2ccc3c(c2)CCN3C(=O)Nc2ccc(Br)cc2)CC1", "survival": "69% (inactive)"}, {"smiles": "Cc1ccc(-c2nnc(SCC(=O)NCCC(C)C)nc2-c2ccc(C)cc2)cc1", "survival": "104% (inactive)"}, {"smiles": "CC1CCN(S(=O)(=O)c2cc(C(=O)NCc3ccc(N(C)C)cc3)n(C)c2)CC1", "survival": "93% (inactive)"}, {"smiles": "COc1ccc(-n2cc(C(=O)NCc3ccccc3)c3ccccc3c2=O)cc1", "survival": "61% (inactive)"}, {"smiles": "O=C(CSc1nnc(NC(=O)NC2CCCCC2)s1)Nc1ccccc1F", "survival": "79% (inactive)"}, {"smiles": "O=C(Cn1c(=O)n(-c2ccc(Cl)cc2)c(=O)c2c3c(sc21)CCC3)c1ccc(F)cc1", "survival": "51% (inactive)"}, {"smiles": "COc1cccc2c1ncc1c(-c3ccc(C)cc3)nn(-c3cccc([N+](=O)[O-])c3)c12", "survival": "87% (inactive)"}, {"smiles": "COc1ccc(OC)c(NC(=O)c2nc(S(=O)(=O)Cc3ccc(F)cc3)ncc2Cl)c1", "survival": "-5% (active)"}, {"smiles": "CCC(Sc1nc2ccccc2c2nc(CCn3c(C)nc4ccccc43)nn12)C(=O)Nc1ccc(F)cc1", "note": "(stereo unspecified)", "survival": "67% (inactive)"}, {"smiles": "CCOc1ccc(NC(=O)COc2ccc(S(=O)(=O)NC3CCCCC3)cc2)cc1", "survival": "62% (inactive)"}, {"smiles": "CCCNS(=O)(=O)c1cc(-c2nn3c(C)nnc3c3ccccc23)ccc1C", "survival": "61% (inactive)"}, {"smiles": "O=C1c2[nH]nc(-c3ccccc3O)c2C(c2cccc(OCc3ccccc3)c2)N1CCO", "note": "(stereo unspecified)", "survival": "67% (inactive)"}, {"smiles": "CCCNc1nc(Cl)nc(Cl)n1", "survival": "62% (active)"}, {"smiles": "Cc1ccc(-c2nc3cccnc3s2)cc1NC(=O)Cc1ccccc1", "survival": "99% (inactive)"}, {"smiles": "Cc1cccc(NC(=O)CC2Nc3ccccc3NC2=O)c1", "note": "(stereo unspecified)", "survival": "71% (inactive)"}, {"smiles": "CCCNC(=O)CCSc1nc(-c2ccc3c(c2)OCO3)cc(C(F)(F)F)n1", "survival": "68% (inactive)"}, {"smiles": "CCOC(=O)c1cccc(NC(=O)CCn2c(=O)oc3ccccc32)c1", "survival": "39% (active)"}, {"smiles": "COCCNc1ccc(-c2nc(-c3ccccn3)no2)cc1[N+](=O)[O-]", "survival": "43% (active)"}]}]}
